We go through 34 molecules from PubChem BioAssay (NCATS).

Assay [1] in a line: Primary qHTS for inhibitors of nuclear receptor binding SET domain protein 2 (NSD2) in an isogenic RCH-ACV NSD2 p.E1099K mutant (9B) (AID 1645876). Further: nearly all actives have a fitted effect of over 70% in size. On the technique in general: Quantitative high-throughput screening tests each substance at several concentrations.
Assay [2] deals with N-terminal Xaa-Pro-Lys N-methyltransferase 1 (Homo sapiens) (UniProt Q9BV86). Kind of assay: Confirmatory qHTS for Inhibitors of N-terminal methyltransferase 1 (NTMT1): MTaseGlo Assay (AID 1645874). Further: nearly all actives have a fitted effect of over 65% in size. Put shortly:
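Enzyme mix (125 nM NTMT1, 100 uM SAM) + compound, 15 min RT; + 1 uM SPKRIA, 30 min RT, dark; MTase-Glo reagent 30 min, detection solution 30 min; luminescence. % inhibition vs no-enzyme/DMSO controls, 4-parameter Hill fit.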

Assay [3] can be described thus: Primary qHTS for inhibitors of nuclear receptor binding SET domain protein 2 (NSD2) in an RCH-ACV wild type WT cells (2C) (AID 1645877). Further: nearly all actives have a fitted effect of over 70% in size.

Results filed as inconclusive are left out. Activity calls are given as the source filed them. The call rests on the fitted dose curve; in most records, active means well fitted curve in the direction sought with a large enough effect; inconclusive means small, poorly fitted or top-dose-only effect, or another doubt; inactive means no such curve, though single readings can be large; an effect the other way counts as inactive or inconclusive.
Potency means the concentration at half of the fitted maximal effect.

N-terminal Xaa-Pro-Lys N-methyltransferase 1 (Homo sapiens), sequence (Q9BV86 whole entry, looked up): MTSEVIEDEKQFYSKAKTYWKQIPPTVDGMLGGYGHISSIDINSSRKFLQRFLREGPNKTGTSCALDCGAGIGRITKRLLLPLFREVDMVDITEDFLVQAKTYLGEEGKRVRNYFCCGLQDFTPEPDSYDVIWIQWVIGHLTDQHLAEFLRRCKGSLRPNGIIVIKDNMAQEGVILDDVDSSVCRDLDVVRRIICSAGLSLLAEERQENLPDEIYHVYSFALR

Consider `C[C@@]12C(=O)N(c3ccc(C(=O)Nc4cccc5cccnc45)cc3)C(=O)[C@@H]1[C@@H]1C=C[C@H]2C1`, for which, in assay [1], the Potency entry is “inactive”.

For the molecule `O=C(Cc1cccc(OC(F)(F)F)c1)Nc1ccc(CCCCc2nnc(NC(=O)Cc3ccccn3)s2)nn1`, the Potency entry in assay [1] was “inactive”. `COc1c2c(nc3occc13)C(CC=C(C)C)(OC)C(O)CC2` (stereo not drawn): in assay [1], the Potency entry was “inactive”. On the same count and under the same terms, then `CN1CCN(c2ccc(Nc3cc(-c4cccc(-n5ccc6cc(C7CC7)cc(F)c6c5=O)c4CO)cn(C)c3=O)nc2)CC1`, with 20.6 µM (active). `COc1cc(CCc2ccc(OCC=C(C)C)cc2)cc(OC)c1OC`: the Potency result in assay [2] and in assay [3] was “inactive” throughout.

For the molecule `N#Cc1cc(C2=Nc3ccc(Br)cc3NC(=O)C2)ccn1`, the Potency result in assay [1] is “inactive”. As for `C=C[C@H](/C=C\c1ccc(O)cc1)c1ccc(O)cc1`, the Potency in assay [1] was 16.3 µM (active). With `C=C1[C@H]2CC[C@H](C(=O)O)[C@@]23CC[C@H](C3)C1(C)C`, in assay [1], the Potency result is “inactive”. For the molecule `O=C1COC2(CCN(S(=O)(=O)c3ccc(-c4ccc5cccnc5c4)cc3)CC2)CN1C1CC1`, in assay [1], the Potency result was “inactive”. Take `O=C([C@@H]1CCCN(c2ccc3[nH]c(C4(n5cc(Cl)cn5)CC4)nc3n2)C1)N1CCCC1`: the Potency entry in assay [2] and in assay [3] was “inactive” each time. Regarding `C=C1/C(=C/C=C2\CCC[C@@]3(C)C2CCC3[C@H](C)/C=C/[C@@H](O)C2CC2)C[C@@H](O)C[C@@H]1O` (stereo partly drawn), the Potency in assay [1] was 23 µM (active). In the case of `C/C=C/C=C/C(=O)O[C@@H]1C=C2COC(=O)[C@]2(O)[C@@]2(C)CCCC(C)(C)[C@H]12`, the Potency entry in assay [1] was “inactive”. Turning to `CC(C)C[C@H](CO)Nc1nc(S[C@@H](C)c2ccccc2)nc2nc(N)sc12`, the Potency in assay [1] was 26.3 µM (active). `CCOC(=O)c1csc(Nc2ccc(Cl)cc2)n1`: the Potency in assay [1] is 18.3 µM (active). Consider `CCNC1(C(N)=O)CN(c2nc(C)nc3c(-c4ccc(Cl)cc4)c(-c4ccccc4Cl)nn23)C1`, for which the Potency in assay [1] was 20.5 µM (active). `C/C=C(\C)C(=O)O[C@H]1C[C@](C)(O)[C@H]2CC=C(C)[C@H]2[C@@H]2OC(=O)[C@H](C)[C@H]21`: in assay [1], the Potency result is “inactive”. As to `O=C(Nc1ncc([N+](=O)[O-])s1)c1ccccc1O`, the Potency result in assay [1] was “inactive”. In the case of `Cc1cc2c(F)c(Oc3ncnn4cc(OCC(C)OC(=O)C(C)N)c(C)c34)ccc2[nH]1` (stereo not drawn), in assay [1], the Potency is 9.34 µM (active). As to `C=C1C(=O)O[C@H]2CC(=C)[C@H]3CC[C@@](C)(O)[C@@H]3CC12` (stereo partly drawn), the Potency in assay [1] is 12.9 µM (active). Regarding `C=C1CC2OC(=O)C(COC)C2C(OC(=O)/C(C)=C\C)CC2(C)OC1=CC2=O` (stereo not drawn), the Potency in assay [1] was 3.58 µM (active). In the case of `Cn1cc(C2=C(c3coc4ccccc34)C(=O)NC2=O)c2cc(Br)ccc21`, in assay [1], the Potency is 18.4 µM (active). The same measure, in the same setting: as for `CC1(C)CCCC2(C)C1C(=O)C=C(C(=O)O)C2(O)C(=O)O` (stereo not drawn), the figure is 25.8 µM (active); as for `C=C1C(=O)O[C@@H]2C[C@]3(C)[C@@H](CCC(C)O)[C@@H]3C[C@H]12` (stereo partly drawn), 18.3 µM (active).

Take `C/C=C(/C)C(=O)OC1CC(C)(C)CC2C3=CCC4C5(C)CCC(O[C@@H]6O[C@H](C(=O)O)[C@@H](O)[C@H](O)[C@H]6O[C@@H]6O[C@H](CO)[C@H](O)[C@H](O[C@@H]7OC[C@H](O)[C@H](O)[C@H]7O[C@@H]7O[C@H](CO)[C@@H](O)[C@H](O)[C@H]7O)[C@H]6O)C(C)(C)C5CCC4(C)C3(C)C(O)C(O)C12CO` (stereo partly drawn): in assay [1], the Potency was 2.18 µM (active).

For the molecule `CCCC1(CCC)CCC2(CCN(CCCN(CC)CC)C2)CC1`, the values for the Potency in assay [2], in assay [1] and in assay [3] were 50.1 µM (active), 2.63 µM (active) and 2.09 µM (active), respectively.

Take `Cc1cc(F)c(C(=O)Nc2cccc(-c3nncn3C(C)C)n2)cc1-n1cnc(C2CC2)c1`: the Potency in assay [1] was 11.8 µM (active). Take `CC(C)C(C)C(O)C1CC23CC(=O)C4(O)C(=C2CCC3C1C)C=CC1(O)CC(O)CCC14C` (stereo not drawn): the Potency entry in assay [1] is “inactive”. The same measure, in the same setting: as for `CC(=O)O[C@@H]1C2=C(O)C(=O)[C@](C)(OC(C)=O)C(=O)C2=CO[C@@]12O[C@@H](C)CC[C@H]2OC(C)=O`, the entry is “inactive”; as for `Cc1cc2ncc(C(=O)NCC(C)(C)NCC(=O)N3CCC[C@H]3C#N)cn2n1`, “inactive”; as for `O[C@@](Cc1ncc(CC2(C(F)(F)F)CC2)[nH]1)(c1ccc(-n2cccn2)cc1)C(F)(F)F`, 23 µM (active).

Take `C=C(C)C1=C[C@@]2(C)C(=CC1=O)CC[C@@H](O)[C@@H]2C`: in assay [1], the Potency result is “inactive”. Still for that read-out and setting: then `C=C1C(=O)OC2/C=C(/C)C3=CC(=O)C(C)(CC(OC(=O)/C(C)=C/COC(C)=O)C12)O3` (stereo not drawn), with 1.12 µM (active).

On to `C=C(C)[C@@H]1CC[C@]2(C(=O)O)CC[C@]3(C(=O)O)[C@H](CCC4[C@@]5(C)CCC(=O)C(C)(C)C5CC[C@]43C)C12` (stereo partly drawn), for which, in assay [1], the Potency is 11.2 µM (active). Same read-out and setting: then `COc1cc(C(=O)O)ccc1NC(=O)C1NC(CC(C)(C)C)C(C#N)(c2ccc(Cl)cc2F)C1c1cccc(Cl)c1F` (stereo not drawn), with “inactive”.
